Laboratory results reported in ChEMBL document CHEMBL3433997, “St. Jude Leishmania screening dataset” (2016).

Each compound was assayed against Glucose transporter (Leishmania mexicana) (UniProt O61059) (assay: ST_JUDE_LEISH: Cytotoxicity at 2uM final concentration against transgenic Leishmania Mexicana promastigotes LmGT2 that are glucose transport deficient and complemented with the L. Mexicana glucose transporter 2. Activity is measured by DNA content using SYBR green in vitro).
Type: functional
Cc1ccc(O)cc1C[C@@H]1C(=O)CC[C@@]2(C)[C@H]1CC[C@]2(C)O gave an inhibition of 2.57%.
Compound COc1ccc2c(NN=Cc3ccccc3F)ccnc2c1 has an inhibition of 2.7%.
Nc1nc(N)c2c(ccc3c2ncn3Cc2ccccc2)n1 gave an inhibition of 10.5%.
Work on COc1ccccc1CN1CCC(NC(=O)c2ccc(-c3cccc(C(F)(F)F)c3)s2)CC1 yielded an inhibition of -4.28%.
Cc1ccc(S(C)(=O)=O)cc1/C=C/C(=O)O was tested, and the inhibition was 10.4%.
Work on CSc1nc2nc(C)c(Cc3cccc(C(F)(F)F)c3)c(C)n2n1 yielded an inhibition of -1.61%.
Cc1cc(C(=O)NC2CCN(Cc3ccccc3)CC2)ccc1-c1nc2ccc(C(F)(F)F)cc2[nH]1 was tested, and the inhibition was 3.25%.
In the case of O=C(c1ccco1)N1CCN(c2nc(-c3ccc(Cl)cc3)nc3ccccc23)CC1, the inhibition is reported as 4.42%.
For O=S(=O)(c1ccccc1OC(F)(F)F)C1CC2CCC(C1)N2S(=O)(=O)c1cccc(C(F)(F)F)c1 (stereo unspecified), the inhibition was 0.73%.
COc1cc(C2NCC3(CCOCC3)c3cc4c(cc32)OCCO4)cc(OC)c1OC (stereo unspecified) was tested, and the inhibition was 7.63%.
Compound O=C(N1CCN(c2ccc(C(F)(F)F)cc2[N+](=O)[O-])CC1)C(Cl)(Cl)Cl has an inhibition of 1.86%.
COc1cc(/C=C/C(=O)NCC(CCNc2cc(=O)c3ccccc3[nH]2)NCc2cc(Br)cc(Br)c2)cc(OC)c1 (stereo unspecified) showed an inhibition of 2.37%.
In the case of O=C(NCCCCN1CCC(c2nc3ccccc3s2)CC1)c1cc2ccccc2[nH]1, the inhibition is reported as -1.01%.
With Cc1ccn2c(N(Cc3ccccc3)C(=O)c3ccc(Cl)c(Cl)c3)c(-c3ccccc3)nc2c1 the inhibition was 0.79%.
Work on Cc1nc(NC(=N)N)nc2cc3c(cc12)CCC3 yielded an inhibition of 0.48%.
With O=C(CCCCCNC(=O)c1ccc(O)c(-c2ccc(Cl)c(Cl)c2)c1)NC1CCCc2ccccc21 (stereo unspecified) the inhibition was 2.15%.
